Measured values as given in the supplement of paper PMC12669032.
Values without a mark were called inactive.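 How the source made its calls: active = AUC reduced over 20% with Padj below 0.05 in at least 2 of 3 replicates; inactive = otherwise.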

Tested on: Coprococcus comes
Experiment: growth AUC relative to DMSO control (median of replicates) (fraction); higher = more growth (less inhibition), active = hit call of the paper
Settings: 20 µM; 24 h
How it was run: (§1)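 Gut bacterial monocultures were grown anaerobically at 37 °C in mGAM, starting at OD600 0.05, with 20 µM compound (1% DMSO) in round-bottom 96-well plates under pierced gas-permeable seals. OD600 was read hourly for 24 h. Area under the growth curve (minimum OD set to 0) was normalised to the plate median of DMSO controls, or to row and column medians on the industrial chemical plate. The value is the median of three biological replicates grown on separate days.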

Compound	growth AUC
Nc1cccc(O)c1	1.06
CCc1cccc(C)c1NC(C)C(=O)O (racemic)	1.04
CCc1ccc(C(c2ccc(CC)cc2)C(Cl)Cl)cc1	1.04
CC(C)N(C(=O)CS(=O)CC(=O)O)c1ccc(F)cc1 (stereo not drawn)	0.957
O=[N+]([O-])c1ccc(Oc2c(Cl)cc(Cl)cc2Cl)cc1	0.95
CCOC(=O)c1nc(C(Cl)(Cl)Cl)n(-c2ccc(Cl)cc2Cl)n1	0.946
Cc1ccc2c(c1)[C@H](Nc1nc(N)nc(C(C)F)n1)[C@@H](C)C2 (stereo partly drawn)	0.968
CCCCCCCC(=O)Oc1c(Br)cc(C#N)cc1Br	1.01
CCNc1nc(N)[nH]c(=O)n1	1.02
CN(C)C(=O)Nc1cc(C(C)(C)C)on1	0.99
O=C(NC(=O)c1c(F)cccc1F)Nc1cc(C(F)(F)F)cc(C(F)(F)F)c1Cl	0.932
COC(=O)CSc1cc(N=c2sc(=O)n3n2CCCC3)c(F)cc1Cl	0.999
CCN(Cc1c(F)cccc1Cl)c1c([N+](=O)[O-])cc(C(F)(F)F)cc1[N+](=O)[O-]	0.784
CCNC(=O)[C@@H](C)OC(=O)Nc1ccccc1	1.04
CON=C(Cc1cccnc1)c1ccc(Cl)cc1Cl	0.94
COC(=O)Nc1ccc(Cl)c(Cl)c1	0.987
CC[N+](CC)(CC(=O)Nc1c(C)cccc1C)Cc1ccccc1.O=C([O-])c1ccccc1	1.04
CC(C)(C)[C@@H](O)[C@@H](Cc1ccc(Cl)cc1)n1cncn1 (mixture of isomers)	0.994
COCC(=O)N(c1c(C)cccc1C)C(C)C(=O)O (stereo not drawn)	1.01
COC(=O)c1ccccc1S(=O)(=O)NC(=O)n1nc(OCC(C)O)n(C)c1=O (stereo not drawn)	0.991

Compound	growth AUC
CCOC(=O)Cc1[nH]nc2ccc(Cl)cc12	0.976
CCCCCCCC/C=C\CCCCCCCC(N)=O	0.869
COC1CCC2(CC1)NC(=O)C(c1cc(C)ccc1C)=C2OC1OC(CO)C(O)C(O)C1O (stereo not drawn)	1.03
COC(=O)c1ccc(C(F)(F)F)nc1S(=O)(=O)[N-]C(=O)Nc1nc(OC)cc(OC)n1.[Na+]	0.979
COC1CCC2(CC1)NC(=O)C(c1cc(C)ccc1C)=C2O (stereo not drawn)	1.02
O=C(Nc1ccc(O)cc1-c1ccc(Cl)cc1)c1cccnc1Cl	0.924
Cc1nn(C)c(F)c1C(=O)Nc1ccccc1C(C)CC(C)C (stereo not drawn)	0.985
O=C(NCc1ncc(C(F)(F)F)cc1Cl)c1c(Cl)cccc1Cl	1.03
CC1COc2ccccc2N1C(=O)C(Cl)Cl (stereo not drawn)	0.887
CCc1cccc(C)c1NC(=O)C(=O)O	0.985
Cc1[nH]oc(=O)c1N=Nc1ccccc1Cl	1.01
COc1ccccc1C(=O)NS(=O)(=O)c1ccc(C(=O)NC2CC2)cc1	0.995
O=C(O)c1ccc(Cl)cc1Cl	1
CCCCCCCC/C=C\CCCCCCCCCCCCC	1
COC(=O)COc1ccc(Cl)cc1C	1.04
CC(C)OC(=O)N[C@H](C(=O)N[C@H](C)c1nc2ccc(F)cc2s1)C(C)C	1.06
CCNc1nc(N)nc(Cl)n1	0.995
Cc1nn(C)c(OCC(=O)c2ccccc2)c1C(=O)c1ccc(Cl)cc1Cl	1.02
Cc1cc(C)c(C2=C(O)C3(CCCC3)OC2=O)c(C)c1	0.981

Tested on: Escherichia coli ED1a
Experiment: as above
Settings: 20 µM; 24 h
How it was run: as §1

Compound	growth AUC
Nc1cccc(O)c1	1.01
CCc1cccc(C)c1NC(C)C(=O)O (racemic)	0.986
CCc1ccc(C(c2ccc(CC)cc2)C(Cl)Cl)cc1	1.02
CC(C)N(C(=O)CS(=O)CC(=O)O)c1ccc(F)cc1 (stereo not drawn)	1
O=[N+]([O-])c1ccc(Oc2c(Cl)cc(Cl)cc2Cl)cc1	1.01
CCOC(=O)c1nc(C(Cl)(Cl)Cl)n(-c2ccc(Cl)cc2Cl)n1	1
Cc1ccc2c(c1)[C@H](Nc1nc(N)nc(C(C)F)n1)[C@@H](C)C2 (stereo partly drawn)	1.03
CCCCCCCC(=O)Oc1c(Br)cc(C#N)cc1Br	0.973
CCNc1nc(N)[nH]c(=O)n1	0.991
CN(C)C(=O)Nc1cc(C(C)(C)C)on1	0.997
O=C(NC(=O)c1c(F)cccc1F)Nc1cc(C(F)(F)F)cc(C(F)(F)F)c1Cl	0.949
COC(=O)CSc1cc(N=c2sc(=O)n3n2CCCC3)c(F)cc1Cl	1.02
CCN(Cc1c(F)cccc1Cl)c1c([N+](=O)[O-])cc(C(F)(F)F)cc1[N+](=O)[O-]	0.982
CCNC(=O)[C@@H](C)OC(=O)Nc1ccccc1	1.01
CON=C(Cc1cccnc1)c1ccc(Cl)cc1Cl	1
COC(=O)Nc1ccc(Cl)c(Cl)c1	0.999
CC[N+](CC)(CC(=O)Nc1c(C)cccc1C)Cc1ccccc1.O=C([O-])c1ccccc1	1.01
CC(C)(C)[C@@H](O)[C@@H](Cc1ccc(Cl)cc1)n1cncn1 (mixture of isomers)	1
COCC(=O)N(c1c(C)cccc1C)C(C)C(=O)O (stereo not drawn)	1
COC(=O)c1ccccc1S(=O)(=O)NC(=O)n1nc(OCC(C)O)n(C)c1=O (stereo not drawn)	0.99

Compound	growth AUC
CCOC(=O)Cc1[nH]nc2ccc(Cl)cc12	1.02
CCCCCCCC/C=C\CCCCCCCC(N)=O	0.991
COC1CCC2(CC1)NC(=O)C(c1cc(C)ccc1C)=C2OC1OC(CO)C(O)C(O)C1O (stereo not drawn)	1.03
COC(=O)c1ccc(C(F)(F)F)nc1S(=O)(=O)[N-]C(=O)Nc1nc(OC)cc(OC)n1.[Na+]	0.983
COC1CCC2(CC1)NC(=O)C(c1cc(C)ccc1C)=C2O (stereo not drawn)	1.03
O=C(Nc1ccc(O)cc1-c1ccc(Cl)cc1)c1cccnc1Cl	0.986
Cc1nn(C)c(F)c1C(=O)Nc1ccccc1C(C)CC(C)C (stereo not drawn)	1.02
O=C(NCc1ncc(C(F)(F)F)cc1Cl)c1c(Cl)cccc1Cl	0.963
CC1COc2ccccc2N1C(=O)C(Cl)Cl (stereo not drawn)	0.985
CCc1cccc(C)c1NC(=O)C(=O)O	1.02
Cc1[nH]oc(=O)c1N=Nc1ccccc1Cl	0.989
COc1ccccc1C(=O)NS(=O)(=O)c1ccc(C(=O)NC2CC2)cc1	1.03
O=C(O)c1ccc(Cl)cc1Cl	0.986
CCCCCCCC/C=C\CCCCCCCCCCCCC	0.987
COC(=O)COc1ccc(Cl)cc1C	0.969
CC(C)OC(=O)N[C@H](C(=O)N[C@H](C)c1nc2ccc(F)cc2s1)C(C)C	0.989
CCNc1nc(N)nc(Cl)n1	1
Cc1nn(C)c(OCC(=O)c2ccccc2)c1C(=O)c1ccc(Cl)cc1Cl	0.995
Cc1cc(C)c(C2=C(O)C3(CCCC3)OC2=O)c(C)c1	0.997
